# Experimental data from PubChem BioAssay AID1159580 (chemical genetic matrix, 2015).
# Where “and” joins values, the source holds several entries; their conditions need not be identical. Equal entries are not always repeated. Among all 5,500 compounds or so, about 2,000 (36%) were called active. About 18% were inconclusive and are not listed. Rule as the data show it: active = normalized growth mostly below about 0.91 (no sharp cut-off); inconclusive = no clear call, values can overlap the other calls; inactive = mostly above about 0.92. The list shows a part of the results.
# Assay: chemical genetic growth profiling, strain panel (AID 1159580);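 also: tested at 20 µM; growth read once vehicle control cultures reached saturation at 30 °C; 1 = growth at the plate median or of vehicle wells; lower values mean less growth of the strain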
# Settings: S. cerevisiae deletion strains, growth OD
smiles,measurement,setting,value
C1CCC(C(CC2CCCCN2)C2CCCCC2)CC1 (stereo not drawn),normalized growth,"locus YAL013W, strain DEP1, stronger effect = lower value",0.789 (active)
same,normalized growth,"locus YAL021C, strain ccr4, stronger effect = lower value",0.628 (active)
same,normalized growth,"locus YAL026C, strain drs2, stronger effect = lower value",0.0926 (active)
same,normalized growth,"locus YAL030W, strain snc1, stronger effect = lower value",0.986 (inactive)
same,normalized growth,"locus YBL061C, strain skt5, stronger effect = lower value",0.935 (inactive)
same,normalized growth,"locus YBR009C, strain hhf1, stronger effect = lower value",0.955 (inactive)
same,normalized growth,"locus YBR021W, strain FUR4, stronger effect = lower value",0.219 (active)
same,normalized growth,"locus YBR023C, strain chs3, stronger effect = lower value",0.884 (active)
same,normalized growth,"locus YBR171W, strain sec66, stronger effect = lower value",0.973 (inactive)
same,normalized growth,"locus YBR229C, strain ROT2, stronger effect = lower value",0.99 (inactive)
same,normalized growth,"locus YBR231C, strain swc5, stronger effect = lower value",0.554 (active)
same,normalized growth,"locus YBR279W, strain paf1, stronger effect = lower value",0.969 (inactive)
same,normalized growth,"locus YCL011C, strain gbp2, stronger effect = lower value",0.97 (inactive)
same,normalized growth,"locus YCL016C, strain dcc1, stronger effect = lower value",0.955 (inactive)
same,normalized growth,"locus YCL029C, strain bik1, stronger effect = lower value",0.873 (active)
same,normalized growth,"locus YCL061C, strain MRC1, stronger effect = lower value",0.992 (inactive)
same,normalized growth,"locus YCL069W, strain vba3, stronger effect = lower value",0.965 (inactive)
same,normalized growth,"locus YCR088W, strain abp1, stronger effect = lower value",0.96 (inactive)
same,normalized growth,"locus YDL005C, strain med2, stronger effect = lower value",0.983 (inactive)
same,normalized growth,"locus YDL035C, strain GPR1, stronger effect = lower value",0.493 (active)
same,normalized growth,"locus YDL040C, strain nat1, stronger effect = lower value",0.978 (inactive)
same,normalized growth,"locus YDL074C, strain BRE1, stronger effect = lower value",0.585 (active)
same,normalized growth,"locus YDL101C, strain DUN1, stronger effect = lower value",0.173 (active)
same,normalized growth,"locus YDL134C, strain PPH21, stronger effect = lower value",0.209 (active)
same,normalized growth,"locus YDL185W, strain tfp1, stronger effect = lower value",1.01 (inactive)
same,normalized growth,"locus YDL192W, strain arf1, stronger effect = lower value",0.0725 (active)
same,normalized growth,"locus YDR001C, strain nth1, stronger effect = lower value",0.967 (inactive)
same,normalized growth,"locus YDR069C, strain doa4, stronger effect = lower value",0.706 (active)
same,normalized growth,"locus YDR101C, strain arx1, stronger effect = lower value",0.911 (active)
same,normalized growth,"locus YDR137W, strain rgp1, stronger effect = lower value",1.32 [resistant] (active)
same,normalized growth,"locus YDR159W, strain sac3, stronger effect = lower value",0.965 (inactive)
same,normalized growth,"locus YDR162C, strain NBP2, stronger effect = lower value",0.0586 (active)
same,normalized growth,"locus YDR195W, strain ref2",1.13 (inactive)
same,normalized growth,"locus YDR297W, strain sur2, stronger effect = lower value",0.987 (inactive)
same,normalized growth,"locus YDR318W, strain mcm21, stronger effect = lower value",0.646 (active)
same,normalized growth,"locus YDR334W, strain swr1, stronger effect = lower value",0.972 (inactive)
same,normalized growth,"locus YDR335W, strain msn5, stronger effect = lower value",0.957 (inactive)
same,normalized growth,"locus YDR388W, stronger effect = lower value",0.125 (active)
same,normalized growth,"locus YDR392W, strain spt3, stronger effect = lower value",0.871 (inactive)
same,normalized growth,"locus YDR502C, strain sam2, stronger effect = lower value",0.594 (active)
same,normalized growth,"locus YEL003W, strain gim4, stronger effect = lower value",0.946 (inactive)
same,normalized growth,"locus YEL037C, strain rad23, stronger effect = lower value",0.974 (inactive)
same,normalized growth,"locus YEL061C, strain CIN8 (second series), stronger effect = lower value",0.973 (inactive)
same,normalized growth,"locus YEL061C, strain CIN8, stronger effect = lower value",0.658 (active)
same,normalized growth,"locus YER015W, strain faa2, stronger effect = lower value",0.979 (inactive)
same,normalized growth,"locus YER016W, strain bim1, stronger effect = lower value",0.972 (inactive)
same,normalized growth,"locus YER110C, stronger effect = lower value",0.935 (inactive)
same,normalized growth,"locus YER111C, strain swi4, stronger effect = lower value",0.991 (inactive)
same,normalized growth,"locus YER155C, strain BEM2 (second series), stronger effect = lower value",0.912 (inactive)
same,normalized growth,"locus YER155C, strain BEM2, stronger effect = lower value",0.957 (inactive)
same,normalized growth,"locus YER167W, strain BCK2, stronger effect = lower value",0.718 (active)
same,normalized growth,"locus YFR010W, strain ubp6, stronger effect = lower value",0.601 (active)
same,normalized growth,"locus YGL078C, strain dbp3, stronger effect = lower value",0.999 (inactive)
same,normalized growth,"locus YGL086W, strain mad1, stronger effect = lower value",0.333 (active)
same,normalized growth,"locus YGL167C, strain pmr1, stronger effect = lower value",0.989 (inactive)
same,normalized growth,"locus YGL173C, strain kem1, stronger effect = lower value",0.962 (inactive)
same,normalized growth,"locus YGL227W, strain vid30, stronger effect = lower value",0.991 (inactive)
same,normalized growth,"locus YGL240W, strain doc1, stronger effect = lower value",0.989 (inactive)
same,normalized growth,"locus YGL248W, strain PDE1, stronger effect = lower value",0.227 (active)
same,normalized growth,"locus YGL253W, strain hxk2, stronger effect = lower value",0.973 (inactive)
same,normalized growth,"locus YGR135W, strain pre9, stronger effect = lower value",0.501 (active)
same,normalized growth,"locus YGR252W, strain gcn5, stronger effect = lower value",0.271 (active)
same,normalized growth,"locus YHR013C, strain ard1, stronger effect = lower value",0.842 (active)
same,normalized growth,"locus YHR027C, strain rpn1, stronger effect = lower value",0.987 (inactive)
same,normalized growth,"locus YHR030C, strain SLT2, stronger effect = lower value",0.0919 (active) and 1.01 (inactive)
same,normalized growth,"locus YHR079C, strain IRE1 (second series), stronger effect = lower value",0.93 (inactive)
same,normalized growth,"locus YHR079C, strain IRE1, stronger effect = lower value",1.02 (inactive)
same,normalized growth,"locus YHR094C, strain hxt1, stronger effect = lower value",1.01 (inactive)
same,normalized growth,"locus YHR129C, strain ARP1, stronger effect = lower value",0.742 (active)
same,normalized growth,"locus YHR142W, strain chs7, stronger effect = lower value",0.774 (active)
same,normalized growth,"locus YHR200W, strain rpn10, stronger effect = lower value",0.922 (inactive)
same,normalized growth,"locus YIL066C, strain RNR3, stronger effect = lower value",0.504 (active)
same,normalized growth,"locus YIL073C, strain SPO22, stronger effect = lower value",0.124 (active)
same,normalized growth,"locus YIL125W, strain kgd1, stronger effect = lower value",1.02 (inactive)
same,normalized growth,"locus YIR030C, strain dcg1, stronger effect = lower value",0.897 (active)
same,normalized growth,"locus YJL092W, strain hpr5, stronger effect = lower value",0.984 (inactive)
same,normalized growth,"locus YJL095W, strain BCK1 (second series), stronger effect = lower value",0.927 (inactive)
same,normalized growth,"locus YJL095W, strain BCK1, stronger effect = lower value",0.169 (active) and 1.01 (inactive)
same,normalized growth,"locus YJL115W, strain asf1, stronger effect = lower value",0.984 (inactive)
same,normalized growth,"locus YJL129C, strain trk1, stronger effect = lower value",0.953 (inactive)
same,normalized growth,"locus YJL134W, strain LCB3, stronger effect = lower value",0.996 (inactive)
same,normalized growth,"locus YJL154C, strain vps35, stronger effect = lower value",0.964 (inactive)
same,normalized growth,"locus YJL164C, strain tpk1, stronger effect = lower value",0.968 (inactive)
same,normalized growth,"locus YJL166W, strain qcr8, stronger effect = lower value",0.984 (inactive)
same,normalized growth,"locus YJL168C, strain set2, stronger effect = lower value",0.731 (active)
same,normalized growth,"locus YJL187C, strain SWE1 (second series), stronger effect = lower value",0.521 (active)
same,normalized growth,"locus YJL187C, strain SWE1, stronger effect = lower value",0.973 (inactive)
same,normalized growth,"locus YJR043C, strain POL32, stronger effect = lower value",0.722 (active)
